Screening data deposited in PubChem BioAssay by The Scripps Research Institute Molecular Screening Center.
An excerpt weighted towards active compounds, which were near 5.7% of everything screened.
DAX1 inh-1 – inhibitors of DAX1 repression of SF-1 activated StAR promoter. HEK293T StAR-luciferase reporter, SF-1/DAX-1 repression relief. inhibition, % at 6.8 µM. 370,000 compounds, 1.1% hits;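 active = inhibition above the mean over all tested compounds plus 3 SD, cut at about 3.6% in these data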;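 also: higher inhibition means more luminescence from relief of DAX-1 repression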
DAX1 inh-2 – inhibits human nuclear receptor DAX1. P51843. HEK293 Gal4-DAX1 luciferase reporter, luminescence. inhibition, % at 6.75 µM. 340,000 compounds, 0.99% hits. AID 504766;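 active = inhibition above the mean over all tested compounds plus 3 SD, cut at about 4.2% in these data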;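 also: inhibition shows as a rise in luminescence from relieved DAX1 repression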
Target sequence (P51843 207-470 limits assumed): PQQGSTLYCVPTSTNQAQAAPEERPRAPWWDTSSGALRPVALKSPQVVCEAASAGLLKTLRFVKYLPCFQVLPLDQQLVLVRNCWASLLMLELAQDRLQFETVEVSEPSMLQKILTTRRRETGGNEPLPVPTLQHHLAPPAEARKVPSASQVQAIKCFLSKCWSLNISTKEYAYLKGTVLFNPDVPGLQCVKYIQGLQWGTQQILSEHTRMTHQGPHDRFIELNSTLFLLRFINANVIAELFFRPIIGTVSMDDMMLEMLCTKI
AHR activator – activates the human aryl hydrocarbon receptor; P35869; AHR-responsive luciferase reporter cells, luminescence; activation, % at 5 µM; 320,000 compounds, 2.5% hits; AID 2796; in the data active = activation above about 47%
ssDAF12 agonist – activates DAF-12 receptor from parasite S. stercoralis; HEK293 ssDAF-12/GRIP1 lit1-tk-luc reporter, luminescence; % of 3 µM dafachronic acid response; 370,000 compounds, 1% hits; activation, % at 6.8 µM; AID 652126;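 active = activation above the mean over all tested compounds plus 3 SD, cut at about 0.9% in these data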
hgDAF12 agonist – hgDAF-12 agonism, primary luciferase screen; HEK293 GAL4-hgDAF12 UAS-luciferase reporter, agonist luminescence; normalized to butyrate control; activation, % at 6.8 µM; 370,000 compounds, 1.8% hits;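 active = activation above a cutoff set at the mean of all screened compounds plus 3 SD, cut at about 10% in these data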
hcDAF12 agonist – H. contortus DAF-12 activation, primary screen; activation, % at 6.8 µM; HEK293 hcDAF-12 lit1-tk-luc reporter, luminescence; 0% DMSO, 100% Δ7-dafachronic acid; 370,000 compounds, 1.4% hits;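 active = activation above the mean of all tested compounds plus 3 SD, cut at about 5.5% in these data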
hgDAF12 ag – hgDAF-12 agonism, confirmation assay; shares compounds with hgDAF12 agonist; HEK293 GAL4-hgDAF12 luciferase reporter, agonist mode; percent of butyrate response; activation, % at 6.8 µM; 3,300 compounds, 80% hits;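 active = mean activation over triplicate wells above the hit cutoff derived from the earlier primary screen, cut at about 11% in these data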
LXR ag 2 – counter-screen for DAF-12 agonists: agonists of human LXR-beta; shares compounds with hgDAF12 agonist; HEK293 Gal4-LXR luciferase reporter, 24 h; activation, % at 6.8 µM; 3,300 tested, under 10 active;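 active = mean activation of the triplicate above a set limit carried over from the primary screen, none filed active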
Target sequence (P55055 whole entry, looked up, the tested form may be a part): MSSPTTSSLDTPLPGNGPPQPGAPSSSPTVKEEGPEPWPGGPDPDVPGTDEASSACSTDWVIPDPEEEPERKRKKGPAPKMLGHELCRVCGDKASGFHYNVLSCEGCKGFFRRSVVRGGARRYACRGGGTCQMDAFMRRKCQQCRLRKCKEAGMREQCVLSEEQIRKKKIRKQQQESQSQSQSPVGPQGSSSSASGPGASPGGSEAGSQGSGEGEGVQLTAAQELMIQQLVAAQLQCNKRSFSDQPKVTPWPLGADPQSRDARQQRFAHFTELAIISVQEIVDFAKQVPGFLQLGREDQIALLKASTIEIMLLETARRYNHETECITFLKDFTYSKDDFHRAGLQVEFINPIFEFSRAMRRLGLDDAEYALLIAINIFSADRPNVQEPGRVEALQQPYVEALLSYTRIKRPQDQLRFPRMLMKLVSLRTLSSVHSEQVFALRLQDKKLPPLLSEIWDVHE
Large screens that a line does not name were inactive (follow-up assays come after a bar, where shown).

O=C(O)CCS(=O)(=O)c1ccccc1Cl	hgDAF12 agonist 17 | hgDAF12 ag inactive | LXR ag 2 inactive
O=C(NNC(=O)c1cc(Br)c(Br)s1)c1csc(N2CCOCC2)n1	none
CCC/C=N/NC(=O)c1cccc(Br)c1	hgDAF12 agonist 14 | hgDAF12 ag inactive | LXR ag 2 inactive
CC(=O)NCCNc1nc2cc(-c3ccc(C)cc3)sc2c(=O)n1C	none (no result: DAX1 inh-2, AHR activator)
C=CCn1c(-c2ccc(OC)c(OC)c2)n[nH]c1=S	none
O=C(N/N=C/c1ccc(Cl)cc1Cl)c1cccc(F)c1	hgDAF12 agonist 15 | hgDAF12 ag 15 | LXR ag 2 inactive
CCc1ccccc1NC(=O)c1cnc2scc(C)n2c1=O	none
Cn1c(Cc2cccs2)nnc1SCC(=O)Nc1ccc2c(c1)OCCO2	none (no result: DAX1 inh-2, AHR activator)
COc1cccc(-c2cn3nc(C)c(C)nc3n2)c1	hgDAF12 agonist 15 | hgDAF12 ag 14 | LXR ag 2 inactive
CCN(CC(=O)NC(=O)Nc1ccccc1F)Cc1ccccc1	none
COc1ccc(C(=O)OCC(=O)N2CCCCCC2)cc1S(=O)(=O)N1CCOCC1	none
Cc1cc(C(=O)Nc2ccc3c(c2)OCCO3)ccc1[N+](=O)[O-]	hgDAF12 agonist 18.2 | hgDAF12 ag 12.1 | LXR ag 2 inactive
O=C(Nc1ccc(C(O)(C(F)(F)F)C(F)(F)F)cc1)c1ccc(Cl)cc1	hgDAF12 agonist 14 (no result: DAX1 inh-1, DAX1 inh-2, AHR activator) | hgDAF12 ag inactive | LXR ag 2 inactive
O=S(=O)(NCCc1csc(-c2cccnc2)n1)c1ccc(Cl)s1	none
Cc1ccc(NCC2(N=Cc3ccccc3)OC(CO)C(O)C2O)cc1 (stereo not drawn)	none (no result: AHR activator)
Cc1ccc(Nc2n[nH]c(=S)s2)cc1C	DAX1 inh-1 3.8, hgDAF12 agonist 18 (no result: AHR activator) | hgDAF12 ag 11 | LXR ag 2 inactive
Cc1ccc(Nc2nnc(SCC(=O)Nc3cccnc3Cl)s2)cc1C	hgDAF12 agonist 14 | hgDAF12 ag inactive | LXR ag 2 inactive
CC(=O)c1cccc(NC(=O)Nc2ccc3c(c2)OCO3)c1	hgDAF12 agonist 14 (no result: AHR activator) | hgDAF12 ag 14 | LXR ag 2 inactive
COc1cccc(-c2nc(=S)c3c(o2)CCCC3)c1	DAX1 inh-1 3.7, DAX1 inh-2 5.1, hgDAF12 agonist 13 | hgDAF12 ag 17 | LXR ag 2 inactive
CCCSc1nsc(NC(=O)CCC)n1	hgDAF12 agonist 19.0 | hgDAF12 ag 14.8 | LXR ag 2 inactive
Cc1ccc(NC(=O)c2cc3cccc([N+](=O)[O-])c3[nH]2)cc1	AHR activator 71, ssDAF12 agonist 1.3, hgDAF12 agonist 13 | hgDAF12 ag 19 | LXR ag 2 inactive
CC(=O)Nc1cccc(/C(C)=N/Nc2nc3ccccc3s2)c1	AHR activator 61, hgDAF12 agonist 15 | hgDAF12 ag 13 | LXR ag 2 inactive
CCOC(=O)c1sc(NC(=S)NC(=O)c2ccccc2)nc1C	hgDAF12 agonist 16, hcDAF12 agonist 5.9 | hgDAF12 ag 12 | LXR ag 2 inactive
CCOC(=O)c1sc(NC(=O)Nc2ccc(F)cc2)nc1C	DAX1 inh-1 3.7, hgDAF12 agonist 17 | hgDAF12 ag 23 | LXR ag 2 inactive
O=C(Nc1cccnc1)c1cccc([N+](=O)[O-])c1	none
O=C(NNC(=S)Nc1ccccc1)c1ccc(O)cc1	DAX1 inh-2 6.0, hgDAF12 agonist 15 | hgDAF12 ag 12 | LXR ag 2 inactive
Cc1ccc(NC(=O)N2CCC(c3ccccc3)C2)cc1C (stereo not drawn)	DAX1 inh-1 3.6, DAX1 inh-2 5.8, hgDAF12 agonist 15 | hgDAF12 ag 19 | LXR ag 2 inactive
O=C(Nc1ccc2c(c1)OCCO2)NC12CC3CC(CC(C3)C1)C2	hgDAF12 agonist 14 | hgDAF12 ag 17 | LXR ag 2 inactive
COc1cc(-c2n[nH]c(=S)n2C(C)c2ccccc2)cc(OC)c1OC (stereo not drawn)	none
Cc1cc(C(=O)CSc2nc3ccccc3[nH]2)c(C)n1CC1CCCO1 (stereo not drawn)	none
COc1cccc(C(=O)Nc2nc3ccccc3s2)c1	ssDAF12 agonist 2.4, hgDAF12 agonist 17, hcDAF12 agonist 6.3 | hgDAF12 ag 20 | LXR ag 2 inactive
O=C1NC[C@@H](Cc2cccc3ccccc23)N(CCc2cccc(F)c2)C1=O	none (no result: DAX1 inh-2, AHR activator)
O=C(NCCc1ccccc1)c1cccc(NC(=O)C2CC2)c1	hgDAF12 agonist 17.2 (no result: AHR activator) | hgDAF12 ag 13.4 | LXR ag 2 inactive
CNc1cncc(-c2cccc(C(=O)NC3CC3)c2)n1	none (no result: DAX1 inh-2, AHR activator)
COc1ccc(NS(=O)(=O)c2cccc(C(=O)NCc3ccccc3CN3CCCC3)c2)cc1	none
Cc1cccc(C)c1-n1c(C)cc(/C=C2\NC(=O)NC2=O)c1C	none
Cc1cc(C)n2nc(SC(C)C(=O)N(C)c3ccccc3)nc2n1 (stereo not drawn)	none
CC(C)n1c(C(F)(F)F)nc2cc(C(=O)N3CCCCC3)ccc21	none
CC(C)CC1Nc2ncnc(N3CCN(c4ccccc4)CC3)c2N(Cc2ccc(Cl)cc2)C1=O (stereo not drawn)	none
C/C(CC(=O)Nc1ccc(C)c(Cl)c1)=N\NC(=O)c1ccccn1	hgDAF12 agonist 14 | hgDAF12 ag inactive | LXR ag 2 inactive
Cc1cc(C(=O)NNC(=O)c2ccc(Cl)cc2)no1	none
C/C(=N\Nc1nc(N)cc(Cl)n1)c1cccc([N+](=O)[O-])c1	none
CCCn1cnc2c1c(=O)n(CCCCC(C)=O)c(=O)n2C	none
O=C(O)[C@H](Cc1ccccc1)NC(=O)[C@H]1O[C@@H](n2ccc(=O)[nH]c2=O)[C@H](O)[C@@H]1O	none (no result: DAX1 inh-2, AHR activator)
Cc1nc2c(oc3ccccc32)c(=O)o1	hgDAF12 agonist 13.7, hcDAF12 agonist 6.1 | hgDAF12 ag inactive | LXR ag 2 inactive
O=C1Nc2ccccc2N(O)N1c1ccc(Cl)cc1	none
N#CC1CC(c2ccccc2)Nc2cc(Cl)ccc2N1 (stereo not drawn)	hgDAF12 agonist 20, hcDAF12 agonist 6.0 | hgDAF12 ag 13 | LXR ag 2 inactive
Cc1cccc(C2Nc3ccccc3C(=O)N2NC(=O)c2ccc([N+](=O)[O-])cc2)n1 (stereo not drawn)	none
O=C(CCNC(=O)c1ccc(Cl)cc1)Nc1cccc(S(=O)(=O)N2CCCCC2)c1	none
CSc1ccc(-c2cnc(N3CCC(C(N)=O)CC3)s2)cc1	hgDAF12 agonist 20.8 (no result: DAX1 inh-1, DAX1 inh-2, AHR activator) | hgDAF12 ag 17.4 | LXR ag 2 inactive
COC(=O)C12C=C3CC(c4ccc(C)s4)=C3C(=O)N1Cc1[nH]c3ccccc3c1C2 (stereo not drawn)	none (no result: DAX1 inh-2, AHR activator)
CCOC(=O)c1sc(NC(=O)Nc2ccccc2)cc1C	hgDAF12 agonist 17 | hgDAF12 ag 23 | LXR ag 2 inactive
COc1ccc(C=NNC(=O)NN=Cc2ccc(OC)c(OC)c2)cc1OC	DAX1 inh-2 5.0, hgDAF12 agonist 13 (no result: AHR activator) | hgDAF12 ag inactive | LXR ag 2 inactive
Cc1cc(NC(=O)c2cccc(Oc3ccccc3)c2)n[nH]1	DAX1 inh-1 3.7, AHR activator 66, hgDAF12 agonist 19 | hgDAF12 ag 13 | LXR ag 2 inactive
